Shown is part of a subset that was picked to be rich in hits.
MARV entry inh: inhibitors of Marburg virus binding or cell entry; Potency, µM (titrated, usually from 37.8 µM), for inactives: at the highest dose activity change, negative = inhibition, usual class: inhibitors; hit rate 1.8% among 300,000; AID 540276; Marburg virus pseudotyped entry inhibition, cell reporter; calls by dose curve; tested in HEK293 cells; note: potency is the fitted concentration of half-maximal effect; % is set by controls: 0 for no effect and ±100 for the full control effect
Vaccinia mCherry: vaccinia inhibition (mCherry reporter); Vaccinia virus mCherry reporter infection, fluorescence; hit rate 0.63% among 310,000; Potency, µM (highest dose often 36.5 µM), without a hit: top-dose activity change, negative = inhibition, hits mostly inhibitors; AID 720579; calls by dose curve; tested in A549 cells; note: potency is the fitted concentration of half-maximal effect; % is set by controls: 0 for no effect and ±100 for the full control effect; nearly all actives have a fitted effect of over 35% in size
LASV entry inh: Lassa virus entry inhibition; hit rate 1.2% among 300,000; Lassa virus pseudotype entry inhibition, cell reporter; Potency, µM (titrated, usually from 37.9 µM), for the others: at the highest dose activity change, negative = inhibition, hits mostly inhibitors; calls by dose curve; tested in HEK293 cells; note: potency is the fitted concentration of half-maximal effect; % is set by controls: 0 for no effect and ±100 for the full control effect; nearly all actives have a fitted effect of over 50% in size
Vaccinia Venus: vaccinia inhibition (Venus reporter); Potency, µM (top dose mostly 36.5 µM), for the others: at the top dose activity change, negative = inhibition, hits mostly inhibitors; hit rate 0.46% among 330,000; Vaccinia virus Venus reporter expression, fluorescence; calls by dose curve; tested in A549 cells; note: potency is the fitted concentration of half-maximal effect; % is set by controls: 0 for no effect and ±100 for the full control effect; nearly all actives have a fitted effect of over 30% in size
Shiga inhibitor: inhibitors of Shiga toxin in Vero cells. AID 2315. inhibition, % at 38.7 µM. hit rate 9.2% among 290,000. Vero cells, Shiga toxin protein synthesis inhibition reporter; in the data active = inhibition mostly above about 28%, no sharp cut-off; inactive = mostly below about 43%; note: 0% is about no effect
Cycloheximide cs: counter-screen hit for Shiga toxin inhibitors, cycloheximide; cell reporter, cycloheximide protein synthesis inhibition counterscreen; max response, %; hit rate 12% among 300,000; in the data active = max response mostly above about 13%, no sharp cut-off; inactive = mostly below about 14%; note: read at 38.3 µM for the half of the compounds with a filed dose; 0% is about no effect
Active calls of the source: *; i = inactive; ? = inconclusive; · = no result given; + = active, no number; [ ] = dose if it differs, or a comment.

SMILES	MARV entry inh	Vaccinia mCherry	LASV entry inh	Vaccinia Venus	Shiga inhibitor	Cycloheximide cs
Cc1c(Cl)cccc1NC(=S)N(Cc1cccs1)C1CCCC1	-6%	-9%	?	-18%	13	16*
Cc1ccsc1CN(C(=O)COc1ccccc1Cl)C1CCS(=O)(=O)C1 (stereo not drawn)	-20%[46.1 µM]	-7%	1%[46.1 µM]	-10%	·	·
C[C@H](ON=C1[C@H]2CCn3c(=O)n(-c4ccccc4)c(=O)n3[C@@H]2[C@H](O)[C@@H]2O[C@H]12)c1cn([C@H](CO)Cc2ccccc2)nn1	7%[14.2 µM]	·	?	·	·	·
O=C(c1cc(=O)c2ccccc2o1)N1CCCc2ccccc21	-15%[46.1 µM]	i	-1%	-2%	7	15
CCCOc1ccc(NC(=O)CC2C(=O)N(Cc3ccccc3)C(=S)N2Cc2cccs2)cc1 (stereo not drawn)	?	·	?	·	57	22*
CC(C)(C)C1CCc2onc(C(=O)Nc3cccnc3)c2C1 (stereo not drawn)	?	·	2%	·	-12	-3
Cc1ccc(NC(=O)c2cccnc2)cc1S(=O)(=O)N(C)C	13%[46.1 µM]	4%	8%	-10%	23	12
CCc1nc(SCc2ccccc2)n[nH]1	-2%	-8%	?	-8%	58*	25*
Cc1ccc(SCC(=O)NCCC2=CCCCC2)cc1	?	·	11%	·	38*	38*
CCc1ccc(C2c3[nH]c4ccccc4c3CCN2C(=O)c2cc(C)nn2C)cc1 (stereo not drawn)	·	·	·	·	-7	-1
CC(=O)c1nccs1	·	-13%	·	-9%	·	·
COc1cc(/C=C/C(=O)CC(=O)/C=C/c2ccc(O)c(OC)c2)ccc1O	?	15%	18µM*	9%	56	50
O=C(c1ccc2c3n(nc2c1)-c1ccc(Cl)cc1CO3)N1CCCCC1	·	-28%	·	-18%	70*	46*
O=C(COc1ccc(Cl)cc1Cl)Nc1ccccc1F	-48%	-9%	7.1µM*	-20%	·	·
Nc1ccc(C(=O)O)cc1[N+](=O)[O-]	6%[46.1 µM]	-1%	-26%[46.1 µM]	-9%	-6	-2
COc1cccc(NC(=O)c2ccc3c(c2)CCCC3)c1	·	·	·	·	73*	49*
COc1cc(OC)c(/C=C/c2ccccn2)c(OC)c1	·	-16%	·	?	·	·
Cc1ccc(C(=O)NNC(=O)c2ccc(C)cc2)cc1	26%[46.1 µM]	-1%	15%	-12%	20	16
CCn1cc(C(=O)Nc2ccc(Cl)cc2Cl)cn1	1%[46.1 µM]	i	-8%[46.1 µM]	-7%	·	·
COC(=O)C(Cc1cnc(Cl)s1)(C(=O)OC)c1ccc([N+](=O)[O-])cc1[N+](=O)[O-]	?	-20%	2%	-10%	-25	-5
Cc1c(C(=O)N2CCCCC2)sc2ncnc(NCCc3ccccn3)c12	·	-20%	·	-20%	·	·
CC1=C(C(=O)N(C(C)C)C(C)C)CC(CC(=O)NCCc2ccccn2)C(=O)N1CCCN1CCCC1=O (stereo not drawn)	·	17%	·	-6%	·	·
Nc1ccn([C@@H]2O[C@H](CNS(=O)(=O)c3cc4ccccc4s3)[C@@H](O)[C@H]2O)c(=O)n1	·	-23%	·	-5%	·	·
Cc1occc1C(=O)N1CCN(S(=O)(=O)c2ccccc2)CC1	28%	i	2%	-13%	26	7
CC(=O)Nc1ccccc1C(=O)OCC(=O)c1ccccc1Cl	0%	-5%	?	-9%	53*	24*
SMILES	MARV entry inh	Vaccinia mCherry	LASV entry inh	Vaccinia Venus	Shiga inhibitor	Cycloheximide cs
COc1cccc(CCNc2ncnc3sc(C(=O)N4CCN(C)CC4)c(C)c23)c1	·	-11%	·	-13%	·	·
COc1ccccc1NC(=S)NNC(=O)c1ccc(O)cc1	?	i	4%	-6%	27	24*
CCN(CC)C1CCN(C(=O)c2cnn(-c3nccc(-c4ccccc4OC)n3)c2-c2ccco2)C1 (stereo not drawn)	·	i	·	-14%	·	·
CCC(=O)N1CCc2cc(S(=O)(=O)NCCC(=O)NC3CCCCCC3)ccc21	·	·	·	·	-5	15
Cc1ccc(NC(=O)c2nc(S(C)(=O)=O)ncc2N(Cc2ccco2)Cc2cccs2)cc1C	?	-15%	?	-12%	·	·
O=S(=O)(/N=C(/Sc1ccc(Cl)cc1)c1ccccc1)c1ccccc1	·	-16%	·	-16%	·	·
CCn1nccc1C(=O)Nc1ccc(Cl)cc1Cl	25%	i	10%	-8%	40*	23*
CCCCC#C[C@@H]1C=C[C@H](Oc2ccc(C(=O)OC)cc2)[C@@H](COC(=O)OCC)O1	16%[14.2 µM]	·	·	·	·	·
CC[C@@H](C)[C@@H](N)C1=N[C@H](C(=O)N[C@@H](CC(C)C)C(=O)N[C@@H](CCC(=O)O)C(=O)N[C@@H](C(=O)N[C@@H]2CCCCNC(=O)[C@@H](CC(N)=O)NC(=O)[C@@H](CC(=O)O)NC(=O)[C@@H](Cc3cnc[nH]3)NC(=O)[C@@H](Cc3ccccc3)NC(=O)[C@@H]([C@H](C)CC)NC(=O)[C@@H](CCCN)NC2=O)[C@@H](C)CC)CS1	·	i	·	?	·	·
COc1ccc(C(=O)Oc2cccc(Nc3ncnc4ccccc34)c2)cc1OC	?	?	?	-24%	3	8
COc1cccc(-c2nnn(C/C(N)=N/O)n2)c1	?	-4%	22%	-1%	-6	37*
C/C(=N\NC(=O)c1ccc(Cl)cc1)c1ccc(Br)s1	-33%	-20%	?	-16%	90*	29*
Cc1cnc(-n2ncc(C(=O)N(C)CC3COCCO3)c2C2CC2)nc1-c1cccs1 (stereo not drawn)	·	-9%	·	1%	·	·
CCN(C(=O)c1ccccc1F)c1nc(-c2ccc(OC)cc2)cs1	·	·	·	·	51*	44*
CC1CCN(CCCCOc2ccc(C(=O)c3ccccc3)cc2)CC1	?	-11%	16µM*	-11%	-5	1
COc1ccccc1C(=O)Nc1nc2cc3c(cc2s1)OCO3	·	-9%	·	-3%	90*	55*
Cc1cccc(-n2c(C)nc3cc(C(=O)NCC4CCCO4)ccc32)c1 (stereo not drawn)	·	·	·	·	-7	-3
O=C1OC(c2cccs2)=N/C1=C\c1ccc(-c2cccc(Cl)c2)o1	-16%	·	-22%	·	-3	2
Cc1ccc(NC(=O)c2cc(-c3ccco3)on2)cc1	?	·	1%	·	133*	41*
COc1ccc(C(C[N+](=O)[O-])c2c(-c3ccccc3)cc3ccccn23)cc1OC (stereo not drawn)	?	-18%	-5%	-6%	-12	-1
O=C(COc1ccccc1C(=O)NCc1ccncc1)Nc1ccc(Br)cc1	?	-14%	-1%	-16%	18	8
NC(=O)c1c(NC(=O)c2ccccc2)sc2c1CCc1ccccc1-2	?	·	-12%	·	33	21*
COc1cccc(NC(=O)COC(=O)c2c(F)cccc2Cl)c1	?	-22%	-37%	-6%	95*	37*
O=[N+]([O-])c1nn(-c2ccc3c(c2)OCCO3)n(O)c1=NCCC1=CCCCC1	13%	i	-2%	-3%	49	25*
O=C(Nc1ccccc1)c1cc(C2CCCN(C(=O)OCc3ccccc3)C2)on1 (stereo not drawn)	·	i	·	-14%	·	·
O=C(NN=C1CCCC1)c1sc2ccccc2c1Cl	?	-22%	?	-9%	43*	38*
COCCNC(=O)/C(C#N)=C1\N=C(N)c2ccccc21	8%	-29%	?	-10%	-8	13
CC[n+]1c(/C=C/C=C/c2ccc(N(C)C)cc2)sc2ccccc21	1.8µM*	?	?	?	-4	-3

Compound activity as filed in PubChem BioAssay.
